log2 fold change data for 36 targets are collected here from the supplement of paper PMC10849652.

Targets with a hit are over-represented here; the source holds about 7,900 in all. About 0.6% of all pairs of compound and target were hits.

Sequence of UniProt Q6NXR4 (Q6NXR4 whole entry, looked up): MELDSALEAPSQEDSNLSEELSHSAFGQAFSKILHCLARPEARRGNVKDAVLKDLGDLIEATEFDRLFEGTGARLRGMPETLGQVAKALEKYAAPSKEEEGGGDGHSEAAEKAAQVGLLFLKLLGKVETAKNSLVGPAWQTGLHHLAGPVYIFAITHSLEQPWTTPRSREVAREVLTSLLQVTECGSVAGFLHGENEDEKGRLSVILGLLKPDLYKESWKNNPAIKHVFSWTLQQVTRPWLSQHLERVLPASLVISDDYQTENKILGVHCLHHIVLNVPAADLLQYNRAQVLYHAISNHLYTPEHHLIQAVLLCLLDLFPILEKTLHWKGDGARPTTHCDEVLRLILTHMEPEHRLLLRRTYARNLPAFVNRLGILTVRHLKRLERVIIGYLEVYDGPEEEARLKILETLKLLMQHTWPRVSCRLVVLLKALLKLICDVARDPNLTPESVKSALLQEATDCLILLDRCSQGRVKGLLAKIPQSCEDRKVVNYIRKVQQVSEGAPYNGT
Sequence of UniProt Q5VIR6 (Q5VIR6 whole entry, looked up): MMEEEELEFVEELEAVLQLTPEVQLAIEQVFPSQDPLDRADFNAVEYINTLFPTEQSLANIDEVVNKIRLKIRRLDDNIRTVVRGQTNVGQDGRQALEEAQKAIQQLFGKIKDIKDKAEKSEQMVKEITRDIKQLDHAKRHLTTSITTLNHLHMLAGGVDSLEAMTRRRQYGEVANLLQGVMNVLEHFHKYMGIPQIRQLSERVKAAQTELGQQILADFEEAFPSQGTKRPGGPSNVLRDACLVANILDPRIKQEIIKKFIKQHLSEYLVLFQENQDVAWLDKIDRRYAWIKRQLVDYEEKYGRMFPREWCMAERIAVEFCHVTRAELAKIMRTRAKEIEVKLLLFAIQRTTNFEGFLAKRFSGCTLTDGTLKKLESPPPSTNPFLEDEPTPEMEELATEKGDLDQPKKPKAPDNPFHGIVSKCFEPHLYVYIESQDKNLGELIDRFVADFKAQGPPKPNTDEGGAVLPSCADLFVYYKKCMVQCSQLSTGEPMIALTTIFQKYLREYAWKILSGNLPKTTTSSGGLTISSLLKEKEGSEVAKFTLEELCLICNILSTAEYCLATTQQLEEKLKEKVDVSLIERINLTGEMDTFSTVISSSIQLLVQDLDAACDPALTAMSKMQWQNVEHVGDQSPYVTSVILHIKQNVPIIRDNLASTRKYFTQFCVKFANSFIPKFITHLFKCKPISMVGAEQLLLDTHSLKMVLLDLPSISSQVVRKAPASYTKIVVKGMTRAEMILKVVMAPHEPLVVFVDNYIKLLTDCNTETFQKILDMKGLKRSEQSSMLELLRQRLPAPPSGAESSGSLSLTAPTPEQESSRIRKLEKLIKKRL
Sequence of UniProt Q7Z7N9 (Q7Z7N9 whole entry, looked up): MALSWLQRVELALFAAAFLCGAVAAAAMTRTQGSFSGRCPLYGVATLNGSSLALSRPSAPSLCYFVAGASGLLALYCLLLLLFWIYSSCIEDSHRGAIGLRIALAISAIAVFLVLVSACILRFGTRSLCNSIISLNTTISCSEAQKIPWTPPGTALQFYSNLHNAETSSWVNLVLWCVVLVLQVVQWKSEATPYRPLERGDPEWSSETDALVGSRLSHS
Sequence of UniProt Q9NQ34 (Q9NQ34 whole entry, looked up): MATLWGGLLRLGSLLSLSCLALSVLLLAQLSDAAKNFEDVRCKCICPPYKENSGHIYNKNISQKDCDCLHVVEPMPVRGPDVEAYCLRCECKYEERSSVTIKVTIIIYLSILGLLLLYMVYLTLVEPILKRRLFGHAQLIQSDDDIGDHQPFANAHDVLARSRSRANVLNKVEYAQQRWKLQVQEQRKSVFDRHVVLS
Sequence of UniProt Q6PID6 (Q6PID6 whole entry, looked up): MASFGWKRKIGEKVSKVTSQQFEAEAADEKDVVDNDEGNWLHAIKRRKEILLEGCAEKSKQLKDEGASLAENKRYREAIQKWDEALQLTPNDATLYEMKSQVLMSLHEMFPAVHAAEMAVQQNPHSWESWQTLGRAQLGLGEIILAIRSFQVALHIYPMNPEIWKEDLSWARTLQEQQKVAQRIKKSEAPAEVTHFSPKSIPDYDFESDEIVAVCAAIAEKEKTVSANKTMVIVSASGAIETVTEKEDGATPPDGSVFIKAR
Sequence of UniProt Q9Y5Z9 (Q9Y5Z9 whole entry, looked up): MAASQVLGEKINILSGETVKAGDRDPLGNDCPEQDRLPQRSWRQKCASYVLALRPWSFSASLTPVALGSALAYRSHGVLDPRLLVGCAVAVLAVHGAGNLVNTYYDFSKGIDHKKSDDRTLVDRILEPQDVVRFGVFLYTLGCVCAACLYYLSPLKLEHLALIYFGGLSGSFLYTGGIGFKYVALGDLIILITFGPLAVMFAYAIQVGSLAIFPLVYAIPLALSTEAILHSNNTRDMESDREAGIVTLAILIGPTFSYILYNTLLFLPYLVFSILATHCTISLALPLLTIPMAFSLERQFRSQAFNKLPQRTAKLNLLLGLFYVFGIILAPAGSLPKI
Sequence of UniProt O60701 (O60701 whole entry, looked up): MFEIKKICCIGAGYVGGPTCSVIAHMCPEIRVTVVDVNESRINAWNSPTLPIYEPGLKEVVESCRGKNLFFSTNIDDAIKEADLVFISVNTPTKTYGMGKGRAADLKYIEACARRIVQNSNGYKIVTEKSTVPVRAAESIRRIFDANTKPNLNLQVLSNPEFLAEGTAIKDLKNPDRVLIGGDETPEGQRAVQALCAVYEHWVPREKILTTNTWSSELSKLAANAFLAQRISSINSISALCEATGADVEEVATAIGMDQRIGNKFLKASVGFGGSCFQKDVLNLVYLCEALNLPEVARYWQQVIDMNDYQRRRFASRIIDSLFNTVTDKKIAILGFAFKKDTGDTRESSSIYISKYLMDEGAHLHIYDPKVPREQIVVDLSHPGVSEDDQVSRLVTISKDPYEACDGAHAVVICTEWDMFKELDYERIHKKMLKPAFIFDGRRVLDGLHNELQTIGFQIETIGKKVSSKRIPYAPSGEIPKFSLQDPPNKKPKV
Sequence of UniProt Q96FX7 (Q96FX7 whole entry, looked up): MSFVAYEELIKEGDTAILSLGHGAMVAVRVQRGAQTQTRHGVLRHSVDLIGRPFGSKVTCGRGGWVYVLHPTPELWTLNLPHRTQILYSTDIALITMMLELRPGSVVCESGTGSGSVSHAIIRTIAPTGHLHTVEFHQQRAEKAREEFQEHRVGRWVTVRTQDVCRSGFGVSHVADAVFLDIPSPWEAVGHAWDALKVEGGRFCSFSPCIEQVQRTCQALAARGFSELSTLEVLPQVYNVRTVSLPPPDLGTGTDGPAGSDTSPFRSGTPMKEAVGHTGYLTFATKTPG
Sequence of UniProt Q15906 (Q15906 whole entry, looked up): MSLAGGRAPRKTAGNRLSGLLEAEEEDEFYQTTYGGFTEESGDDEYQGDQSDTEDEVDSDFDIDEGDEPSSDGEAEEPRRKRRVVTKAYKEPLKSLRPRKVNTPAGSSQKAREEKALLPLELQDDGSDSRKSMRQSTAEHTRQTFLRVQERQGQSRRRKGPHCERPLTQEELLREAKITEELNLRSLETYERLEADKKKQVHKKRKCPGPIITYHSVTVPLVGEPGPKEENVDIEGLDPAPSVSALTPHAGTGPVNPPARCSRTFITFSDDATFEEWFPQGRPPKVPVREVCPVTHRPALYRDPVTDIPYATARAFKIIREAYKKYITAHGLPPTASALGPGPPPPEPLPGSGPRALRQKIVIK
Sequence of UniProt Q7Z3V4 (Q7Z3V4 whole entry, looked up): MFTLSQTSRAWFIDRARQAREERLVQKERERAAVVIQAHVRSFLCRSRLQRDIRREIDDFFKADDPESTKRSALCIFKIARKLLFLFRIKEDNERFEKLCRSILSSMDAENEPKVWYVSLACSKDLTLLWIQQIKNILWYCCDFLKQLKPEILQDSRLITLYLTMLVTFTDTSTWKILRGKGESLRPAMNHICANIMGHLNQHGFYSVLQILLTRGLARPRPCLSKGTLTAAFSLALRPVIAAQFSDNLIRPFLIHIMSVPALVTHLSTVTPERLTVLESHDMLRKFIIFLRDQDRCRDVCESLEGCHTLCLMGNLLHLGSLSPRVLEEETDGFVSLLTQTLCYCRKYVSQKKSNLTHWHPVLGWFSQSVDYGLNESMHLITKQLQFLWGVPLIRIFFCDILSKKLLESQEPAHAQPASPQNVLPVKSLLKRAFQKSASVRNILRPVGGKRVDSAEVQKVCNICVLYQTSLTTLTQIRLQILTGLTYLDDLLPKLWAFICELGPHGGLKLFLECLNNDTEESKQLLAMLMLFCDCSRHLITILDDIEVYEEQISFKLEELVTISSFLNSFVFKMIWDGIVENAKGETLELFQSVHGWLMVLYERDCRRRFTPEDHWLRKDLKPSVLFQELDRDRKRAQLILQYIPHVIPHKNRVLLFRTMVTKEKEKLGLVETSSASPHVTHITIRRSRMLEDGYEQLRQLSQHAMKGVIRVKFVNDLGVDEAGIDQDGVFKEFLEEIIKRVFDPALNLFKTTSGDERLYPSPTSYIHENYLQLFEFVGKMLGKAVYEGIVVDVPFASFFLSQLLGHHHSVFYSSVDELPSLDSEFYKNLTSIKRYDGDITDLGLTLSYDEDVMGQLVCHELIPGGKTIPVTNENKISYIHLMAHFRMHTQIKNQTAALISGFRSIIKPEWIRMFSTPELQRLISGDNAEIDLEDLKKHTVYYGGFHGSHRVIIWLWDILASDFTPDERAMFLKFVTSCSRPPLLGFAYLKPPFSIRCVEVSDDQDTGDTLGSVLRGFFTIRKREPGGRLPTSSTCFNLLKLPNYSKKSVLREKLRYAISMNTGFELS
Sequence of UniProt Q9H4I3 (Q9H4I3 whole entry, looked up): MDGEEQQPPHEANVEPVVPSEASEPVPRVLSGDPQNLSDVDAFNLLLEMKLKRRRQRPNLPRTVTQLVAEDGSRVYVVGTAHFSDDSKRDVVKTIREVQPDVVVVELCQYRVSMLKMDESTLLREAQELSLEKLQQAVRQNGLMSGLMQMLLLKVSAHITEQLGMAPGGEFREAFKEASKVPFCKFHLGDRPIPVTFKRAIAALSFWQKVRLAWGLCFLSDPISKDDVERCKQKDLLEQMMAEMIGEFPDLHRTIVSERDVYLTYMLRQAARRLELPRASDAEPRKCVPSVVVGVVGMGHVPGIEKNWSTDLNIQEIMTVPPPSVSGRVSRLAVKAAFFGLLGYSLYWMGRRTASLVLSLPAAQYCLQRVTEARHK

Compound in one assay: CC1=C(C=C(C=C1)NC(=O)C2=CC(=CC=C2)C(C)(C)C#N)NC3=CC4=C(C=C3)N=CN(C4=O)C
Put plainly: log2 fold change, soluble protein after heating vs DMSO (PISA); higher = thermal stabilisation; K562 cells, 10 uM, 30 min; active = over 0.2 and 3.5 SD of the protein, either way, in both replicates (recomputed). A digest of the protocol: (§1)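 Soluble protein was defined as the supernatant after 21,000xg for 90 min. It came from K562 cells at 2×10^6 cells/mL given 10 μM compound for 30 min, heated in aliquots for 3 min across 48°C-58°C, pooled, and extracted in PBS with 0.5% NP-40 at 4°C, and was quantified by TMTpro 16plex LC-MS/MS with equalised channel sums. Thermal stability against control samples, from duplicates, is reported as log2 fold change.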
In the case of VPS11 (UniProt Q9H270), the log2 fold change is 0.016 (inactive).
The same measure, in the same setting: for TXNL4B (UniProt Q9NX01) the value was -0.037 (inactive); for USP3 (UniProt Q9Y6I4), 0.026 (inactive); for TRIM4 (UniProt Q9C037), -0.031 (inactive).
Still for that read-out and setting: for TMEM128 (UniProt Q5BJH2) the value was -0.023 (inactive); for VPS53 isoform 4 (UniProt Q5VIR6), -0.037 (inactive); for VPS37A (UniProt Q8NEZ2), -0.015 (inactive).
On the same count and under the same terms, for TUBA4A (UniProt P68366) the value was 0.005 (inactive).
Regarding VDAC1 (UniProt P21796), the log2 fold change was -0.025 (inactive).
For the target UBA52 (UniProt P62987), the log2 fold change is -0.046 (inactive).
Still for that read-out and setting: for VPS28 (UniProt Q9UK41) the value was 0.029 (inactive); for UNC119B (UniProt A6NIH7), 0.293 (inactive); for TRMT61A (UniProt Q96FX7), 0 (inactive).
The same measure, in the same setting: for WNK1 isoform 7 (UniProt Q9H4A3) the value was -0.047 (inactive).
The same measure, in the same setting: for TSPAN13 (UniProt O95857) the value was 0.111 (inactive).
Consider TTI2 (UniProt Q6NXR4), for which the log2 fold change is 0.021 (inactive).
With TTC33 (UniProt Q6PID6), the log2 fold change is -0.046 (inactive).
Still for that read-out and setting: under UTP3 (UniProt Q9NQZ2) stands -0.016 (inactive).
Same read-out and setting: under ULBP1 (UniProt Q9BZM6) stands -0.088 (inactive); under UBE3B (UniProt Q7Z3V4), 0.142 (inactive); under VPS13B (UniProt Q7Z7G8), 0.02 (inactive).
Still for that read-out and setting: under TMEM70 (UniProt Q9BUB7) stands 0.006 (inactive).
Take UBE4B isoform 4 (UniProt O95155): the log2 fold change was 0.007 (inactive).
On the same count and under the same terms, under VPS72 isoform 2 (UniProt Q15906) stands -0.051 (inactive); under UBIAD1 (UniProt Q9Y5Z9), -0.03 (inactive); under TRIM44 (UniProt Q96DX7), 0.059 (inactive).
On the same count and under the same terms, under UGDH (UniProt O60701) stands 0.039 (inactive); under TRABD (UniProt Q9H4I3), 0.014 (inactive); under UBXN8 (UniProt O00124), -0.029 (inactive).
Still for that read-out and setting: for WEE1 (UniProt P30291) the value was -0.037 (inactive); for UCHL5 isoform 3 (UniProt Q9Y5K5), -0.09 (inactive); for UFM1 (UniProt P61960), 0.031 (inactive).
In the case of TSC2 (UniProt P49815), the log2 fold change is -0.09 (inactive).
Turning to TMEM9B (UniProt Q9NQ34), the log2 fold change is -0.068 (inactive).
Same read-out and setting: under VKORC1 (UniProt Q9BQB6) stands 0.064 (inactive); under TMEM179B (UniProt Q7Z7N9), -0.233 (inactive).

Compound in another assay: CC1=C(C=C(C=C1)NC(=O)C2=CC(=CC=C2)N(C)C)NC(=O)C3=CC=C(C=C3)O
Described as above. A digest of the protocol: as §1
For the target VPS11 (UniProt Q9H270), the log2 fold change is -0.003 (inactive).
Still for that read-out and setting: for TXNL4B (UniProt Q9NX01) the value was -0.088 (inactive).
The same measure, in the same setting: under USP3 (UniProt Q9Y6I4) stands -0.016 (inactive); under TRIM4 (UniProt Q9C037), 0.023 (inactive).
On the same count and under the same terms, under TMEM128 (UniProt Q5BJH2) stands -0.006 (inactive).
As for VPS53 isoform 4 (UniProt Q5VIR6), the log2 fold change was -0.053 (inactive).
On the same count and under the same terms, under VPS37A (UniProt Q8NEZ2) stands -0.171 (inactive); under TUBA4A (UniProt P68366), 0.004 (inactive); under VDAC1 (UniProt P21796), 0.02 (inactive).
The same measure, in the same setting: for UBA52 (UniProt P62987) the value was 0.024 (inactive); for VPS28 (UniProt Q9UK41), -0.044 (inactive); for UNC119B (UniProt A6NIH7), -0.057 (inactive).
The same measure, in the same setting: under TRMT61A (UniProt Q96FX7) stands 0.056 (inactive); under WNK1 isoform 7 (UniProt Q9H4A3), 0.426 (inactive); under TSPAN13 (UniProt O95857), -0.078 (inactive).
With TTI2 (UniProt Q6NXR4), the log2 fold change is -0.039 (inactive).
The same measure, in the same setting: under TTC33 (UniProt Q6PID6) stands -0.025 (inactive).
Same read-out and setting: under UTP3 (UniProt Q9NQZ2) stands 0.008 (inactive).
Same read-out and setting: under ULBP1 (UniProt Q9BZM6) stands 0.023 (inactive).
Take UBE3B (UniProt Q7Z3V4): the log2 fold change was 0.086 (inactive).
The same measure, in the same setting: for VPS13B (UniProt Q7Z7G8) the value was -0.028 (inactive).
Same read-out and setting: for TMEM70 (UniProt Q9BUB7) the value was 0.051 (inactive).
On the same count and under the same terms, under UBE4B isoform 4 (UniProt O95155) stands -0.012 (inactive); under VPS72 isoform 2 (UniProt Q15906), 0.196 (inactive).
Take UBIAD1 (UniProt Q9Y5Z9): the log2 fold change was 0.059 (inactive).
Same read-out and setting: under TRIM44 (UniProt Q96DX7) stands -0.055 (inactive); under UGDH (UniProt O60701), -0.005 (inactive).
Same read-out and setting: under TRABD (UniProt Q9H4I3) stands -0.017 (inactive); under UBXN8 (UniProt O00124), 0.169 (inactive).
On the same count and under the same terms, for WEE1 (UniProt P30291) the value was 0.02 (inactive).
As for UCHL5 isoform 3 (UniProt Q9Y5K5), the log2 fold change is -0.145 (inactive).
The same measure, in the same setting: for UFM1 (UniProt P61960) the value was -0.046 (inactive); for TSC2 (UniProt P49815), 0.004 (inactive); for TMEM9B (UniProt Q9NQ34), 0.042 (inactive).
Same read-out and setting: for VKORC1 (UniProt Q9BQB6) the value was -0.04 (inactive); for TMEM179B (UniProt Q7Z7N9), -0.003 (inactive).
